Sampled rows, rich in hits. Any-hit rate of the full collection: about 4.1%.
Mdm2 MdmX PPI: disrupts the human Mdm2-MdmX interaction; inhibition, % at 8 µM; O15151+Q00987; SaOS-2 split-luciferase Mdm2/MdmX complementation, luminescence; 330,000 tested, 3% active;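 active = inhibition of at least 50% at 8 µM in the primary screen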
Target sequence (O15151 whole entry, looked up): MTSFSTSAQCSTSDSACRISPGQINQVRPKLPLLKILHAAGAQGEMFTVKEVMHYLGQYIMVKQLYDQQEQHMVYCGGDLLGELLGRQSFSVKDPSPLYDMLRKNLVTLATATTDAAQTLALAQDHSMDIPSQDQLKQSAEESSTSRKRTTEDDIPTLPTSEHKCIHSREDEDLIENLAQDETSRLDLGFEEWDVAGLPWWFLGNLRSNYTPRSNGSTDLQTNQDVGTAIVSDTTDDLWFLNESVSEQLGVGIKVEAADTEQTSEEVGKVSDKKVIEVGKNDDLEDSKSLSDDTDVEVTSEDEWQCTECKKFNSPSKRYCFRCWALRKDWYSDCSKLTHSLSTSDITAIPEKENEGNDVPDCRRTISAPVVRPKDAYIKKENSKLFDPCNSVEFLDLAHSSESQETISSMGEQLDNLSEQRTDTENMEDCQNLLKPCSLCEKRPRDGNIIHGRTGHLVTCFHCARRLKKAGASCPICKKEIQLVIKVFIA
Target sequence (Q00987 whole entry, looked up): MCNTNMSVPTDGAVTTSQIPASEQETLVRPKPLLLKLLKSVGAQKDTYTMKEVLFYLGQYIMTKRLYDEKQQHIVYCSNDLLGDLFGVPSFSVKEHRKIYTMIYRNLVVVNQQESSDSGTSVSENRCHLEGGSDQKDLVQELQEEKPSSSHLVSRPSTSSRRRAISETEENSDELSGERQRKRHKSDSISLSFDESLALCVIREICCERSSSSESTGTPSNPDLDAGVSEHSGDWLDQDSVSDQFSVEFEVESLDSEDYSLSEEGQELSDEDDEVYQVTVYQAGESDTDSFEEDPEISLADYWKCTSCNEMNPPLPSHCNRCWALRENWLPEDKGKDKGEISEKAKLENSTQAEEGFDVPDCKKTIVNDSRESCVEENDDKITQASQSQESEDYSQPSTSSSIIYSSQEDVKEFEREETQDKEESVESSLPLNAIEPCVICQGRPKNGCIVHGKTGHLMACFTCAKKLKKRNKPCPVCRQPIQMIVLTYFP
697 NFkB inh: inhibitors of the PMA/ionomycin-induced NF-kB reporter in 697 B cells; inhibition, % at 4 µM; 330,000 tested, 0.33% active; 697 B-cell NF-kB luciferase reporter, 16 h; in the data active = inhibition above about 35%
aSyn UTR inh: MLPCN primary screen, SNCA 5' untranslated region | alpha-synuclein 5'UTR reporter, inhibitor activity | inhibition, % (tested at 7.5 µM) | 300,000 tested, 0.82% active | AID 1813; in the data active = inhibition above about 60%;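 note: H4 neuroglioblastoma cells stably carrying SNCA 5'UTR luciferase fusion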
KLF5 inh: suppresses KLF5 promoter-driven expression; inhibition, % at 5 µM; 290,000 tested, 0.23% active; DLD-1 KLF5 promoter-luciferase reporter, luminescence;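 active = inhibition above a per-plate limit of that plate's mean compound inhibition plus 3 SD, cut at about 60% in these data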;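 note: higher means less KLF5 promoter-driven luciferase light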
Gli-Sufu antag: Gli-Sufu pathway antagonism | Sufu-KO-LIGHT fibroblasts, Gli luciferase reporter luminescence | inhibition, % at 5 µM | 340,000 tested, 0.74% active | AID 588413;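 active = inhibition above about 55%, limit read from the data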
Jurkat NFkB inh: lowers PMA/ionomycin-induced NF-kB signal in Jurkat cells; 330,000 tested, 0.53% active; inhibition, % at 4 µM; AID 435003; PMA/ionomycin-induced NF-kB luciferase reporter, luminescence; in the data active = inhibition above about 50%
697 NFkB conf: lowers PMA/ionomycin-induced NF-kB signal in 697 B cells | shares compounds with 697 NFkB inh | 697 B-cell NF-kB luciferase, 16 h | inhibition, % at 4 µM | AID 449746 | 2,000 tested, 35% active; in the data active = inhibition mostly above about 28%, no sharp cut-off; inactive = mostly below about 22%
Numbers stand for hits; - = inactive; . = no result shown.

SMILES	Mdm2 MdmX PPI	697 NFkB inh	aSyn UTR inh	KLF5 inh	Gli-Sufu antag	Jurkat NFkB inh	697 NFkB conf
O=C(COc1ccccc1)Nc1nc(-c2cccs2)cs1	-	-	-	-	-	-	.
CC(C)(C)OC(=O)C[C@@H]1C/C=C\C[C@H](CC(=O)N(CCO)Cc2ccccc2)C(=O)NCCOC1=O	-	-	.	.	-	-	.
Cc1ncc(CO)c(/C=N/NC(=O)c2ccc(O)cc2)c1O	-	-	-	-	-	-	.
O=C(O)c1cccc(CN2C(=O)SC(Nc3cccc4ccccc34)C2=O)c1 (stereo not given)	-	-	-	-	-	-	.
CCn1c(=O)cc(OCC(=O)N(C)C2CCCCC2)c2ccccc21	-	39.0	-	-	-	-	43.9
COc1ccc(NCC(=O)NN=C2CCS(=O)(=O)c3ccc(F)cc32)cc1	-	-	.	.	-	-	.
CN(Cc1ccccc1)C(=O)CSc1cc(=O)n(C)c2ccccc12	-	-	-	-	-	-	.
CCN(CC)C(=O)Cn1cc(C(=O)C(=O)Nc2ccc3c(c2)OCCO3)c2ccccc21	-	-	-	-	-	-	.
O=C(Cc1ccccc1)Nc1ccc2c(c1)OC1(CCCC1)O2	-	-	.	.	-	-	.
C#Cc1cccc(C(=O)N2CCCC(C(=O)c3ccc(OC)cc3C)C2)c1 (stereo not given)	-	-	-	-	-	-	.
COc1ccc(OC)c(NC(=O)CCc2c[nH]c3ccccc23)c1	-	-	-	-	-	-	.
CN(C)c1ccc(C=c2c3ccccc3n3c2c2ccccc2[n+]3C)cc1	.	.	.	.	-	.	.
Cc1ccc(C(=O)Nc2ccc3ccccc3c2)cc1	-	-	66.0	71.6	-	-	-
c1ccc2c(c1)nc(N1CCOCC1)c1ccccc12	-	-	-	-	-	-	.
O=C(Nc1cccc(O)c1)c1cc2nc(-c3ccccc3)cc(-c3ccccc3)n2n1	-	-	-	-	-	-	.
COc1cc(/C=C2/CC/C(=C/c3ccc(O)c(OC)c3)C2=O)ccc1O	-	36	-	-	-	-	-
Cn1c(=N)n(CC(=O)c2ccccc2)c2ccccc21	-	-	90	-	-	-	-
COc1ccc(C(=O)N/N=C/c2cc3ccccc3[nH]c2=S)cc1	-	36.2	-	-	-	-	-
COc1ccc(CN(C)C(=O)COC(=O)c2cc([N+](=O)[O-])ccc2N2CCCC2)c(OC)c1OC	-	-	.	.	-	-	.
Cc1nc2cc(-c3ccc(Cl)cc3)nn2c(C)c1CCC(=O)NC(C)c1ccc2c(c1)OCCO2 (stereo not given)	-	37	74	-	-	-	27
CC(C)(C)C(=O)NNC(=O)c1cnccn1	-	45.3	-	-	-	-	-
Cc1csc(NC(=O)CCc2c(C)nc3cc(-c4ccc(Cl)cc4)nn3c2C)n1	-	42	.	-	-	-	42
Cc1ccc(C(=O)c2cccc(N)c2)cc1C	-	37	82	-	-	-	-
COc1ccc(CN2C(=O)CSC2c2ccccn2)cc1 (stereo not given)	-	-	-	-	-	-	.
CCOC(=O)C1CCN(C/C=C/c2ccccc2OC)CC1	-	38	-	-	-	-	-
SMILES	Mdm2 MdmX PPI	697 NFkB inh	aSyn UTR inh	KLF5 inh	Gli-Sufu antag	Jurkat NFkB inh	697 NFkB conf
COc1ccccc1N(CC(=O)N(C)Cc1ccccc1)S(=O)(=O)c1cccs1	-	-	.	.	-	-	.
COc1cccc(NC(=O)CN(C)C(=O)CCCc2nc3ccccc3s2)c1	-	-	-	.	-	-	.
c1csc(-c2nc(-c3ccc(-c4ccon4)s3)no2)c1	-	-	-	-	-	-	-
COCCNC(=O)C(c1ccc(O)cc1)N(Cc1ccccc1)C(=O)CCC(=O)Nc1nccs1 (stereo not given)	-	-	-	-	-	-	.
COc1ccc(OC)c(C(=O)Nc2c(O)ccc3ccccc23)c1	-	-	-	.	-	-	.
COc1ccc(S(=O)(=O)Nc2cccc(S(=O)(=O)N3CCCCCC3)c2)cc1	.	.	-	-	-	.	.
CCCN(CC(=O)Nc1ccccc1C)C(=O)COc1c(C)cccc1C	-	-	.	.	-	-	.
O=C1/C(=C/c2ccc(O)cc2)SC(=S)N1Cc1cccnc1	-	-	-	-	-	-	.
Cc1ccccc1N1CC(=O)Nc2c(oc3nc(-c4ccccc4)cc(C)c23)C1=O	-	38.4	-	-	-	-	-
O=C(NN1CCCCC1)c1ccc(COc2ccc(Cl)cc2)cc1	-	-	-	-	-	-	.
O=C(OCC(O)CO)c1ccccc1Nc1ccnc2cc(Cl)ccc12 (stereo not given)	-	40.8	.	.	-	-	-
CCCCCN(C(=O)CCC(=O)OCc1cccc(Br)c1)c1c(N)n(CCCC)c(=O)[nH]c1=O	-	35.2	-	.	-	-	-
CCCNC(=O)[C@@H]1CCCN1C(=O)[C@@H]1Cc2ccccc2CN1	-	-	-	-	-	-	.
NNC(=O)COc1ccc(-c2nccc(-c3ccc(F)cc3)n2)cc1	-	60.5	-	-	-	-	50.2
COc1ccc(-c2nsc(SCC(=O)Nc3cc(C)on3)n2)cc1	-	43	-	-	-	-	30
O=C(NCCS(=O)(=O)N1CCN(c2cccc(Cl)c2)CC1)c1ccco1	-	35.5	-	.	-	-	-
Cc1ccc(S(=O)(=O)CCC(=O)Nc2nnc(-c3ccc(F)cc3)o2)cc1	-	-	-	.	-	-	.
CCOc1ccc(-c2cc(C(=O)NCCCN3CCCC3)c3ccccc3n2)cc1	-	-	-	-	-	-	.
CCOc1ccc2nc(NC(=O)COC)sc2c1	-	-	-	-	-	-	.
O=C(NC1CCCCC1)C1CC(=O)N(c2cccc([N+](=O)[O-])c2)C1 (stereo not given)	-	-	-	-	-	-	.
CCOC(=O)N1CCC(NC(=O)c2cc3c(-c4ccc(OC)c(OC)c4)nn(C)c3s2)CC1	-	41.2	-	-	-	-	-
CCc1nc2ccccc2c2nc3ccccc3n12	-	-	-	-	-	-	.
CCOC(=O)c1cnc2ccc(C(=O)OC)cc2c1Nc1ccc(C(=O)O)cc1	-	-	-	-	-	-	.
COc1ccc(C(=O)N/N=C/c2ccc(OC)c(CN3CCCc4ccccc43)c2)cc1	-	44.4	-	-	-	-	28.9
Cc1ccn2c(C(=O)c3ccc(Cl)cc3)cnc2c1	-	-	-	-	-	-	-
SMILES	Mdm2 MdmX PPI	697 NFkB inh	aSyn UTR inh	KLF5 inh	Gli-Sufu antag	Jurkat NFkB inh	697 NFkB conf
O=C(Nc1nc2ccccc2[nH]1)c1ccc(Cl)cc1	-	-	66	-	-	-	-
CC1CC(C)CN(S(=O)(=O)c2ccc(C(=O)NCCCn3ccnc3)cc2)C1 (stereo not given)	-	69.6	98.1	-	-	-	50.3
Cc1ccc(N2C(=O)c3ccc(C(=O)N4CCN(Cc5ccccc5)CC4)cc3C2=O)cc1	-	-	-	-	-	-	.
CCC1(c2ccc(Cl)cc2)NC(=O)N(CC(=O)NC2CCCC(C)C2C)C1=O (stereo not given)	-	38.5	.	.	-	-	-
O=C(NCc1ccco1)c1cc([N+](=O)[O-])ccc1N1CCOCC1	-	-	-	-	-	-	.
C=CCNC(=O)c1ccc(-c2nc(-c3ccccc3)cs2)cc1	-	-	-	-	-	-	-
COc1ccc(C(=O)N/N=C/c2c[nH]c3ccccc23)cc1	-	-	-	-	-	-	.
CCn1c(=O)cc(OCC(=O)Nc2ccc(OC)c(OC)c2)c2ccccc21	-	35.8	-	-	-	-	37.4
